Consider six compounds from PubChem BioAssay (Tox21).

A short description of test [1]: Nuclear factor erythroid 2-related factor 2/antioxidant responsive element (Nrf2/ARE) small molecule agonists: qHTS cell viability counter screen in human keratinocytes (AID 1919968; active = well fitted curve in the direction sought with a large enough effect in the repeat runs; an effect the other way counts as inactive or inconclusive; also: nearly all actives have a fitted effect of over 55% in size). An outline of the steps:
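Measured as CellTiter-Fluor fluorescence, this readout tracks cytotoxicity in the same wells as the ARE-luciferase screen. HaCaT reporter cells (1,500/well) received compounds after a 5 h pre-incubation and were exposed for 23 h.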
(In general: Quantitative high-throughput screening tests each substance at several concentrations.)

Test [2] in a line: Nuclear factor erythroid 2-related factor 2/antioxidant responsive element (Nrf2/ARE) small molecule agonists: luciferase reporter gene qHTS assay in human keratinocytes (AID 1919969). Also: nearly all actives have a fitted effect of over 35% in size. Also: potency is read from the fitted curve at half-maximal effect.
Test [3] has as its target Gonadotropin-releasing hormone receptor (Homo sapiens) (UniProt P30968). Briefly: Human gonadotropin-releasing hormone receptor (GnRHR) small molecule agonists, calcium flux assay in GnRHR-HEK293 cells (AID 1920063). Also: nearly all actives have a fitted effect of over 35% in size. Put shortly: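 Fluorescence kinetics (480 nm excitation, 540 nm emission; 3 min, 1 s steps) report calcium mobilisation in human GnRHR-HEK293 cells in agonist mode. Dye incubation: 1 h, 37 C.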

Test [4] addresses KiSS-1 receptor (Homo sapiens) (UniProt Q969F8). Briefly: Human kisspeptin (KISS1R) small molecule agonists, calcium flux assay in KISS1R-HEK293 cells (AID 1920064; active = well fitted curve in the direction sought with a large enough effect in the repeat runs; an effect the other way counts as inactive or inconclusive). Put shortly: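 Measures KISS1R agonism through calcium-sensitive dye fluorescence in stably transfected HEK293 cells, read for 3 min after pin-tool compound delivery; 15-point titrations in triplicate.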
A short description of test [5]: G protein-coupled receptor (GPCR) small molecule agonists, calcium flux assay: HEK293 wild type cell line counter screen (AID 1920065). Put shortly:
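Readout: fluorescence at 480 nm excitation/540 nm emission, sampled at 1 s intervals for 3 min. Cells had been cultured 18 h, then dye-loaded 1 h at 37 C before compound or ATP addition.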

The nature of test [6]: p53 small molecule agonists, cell-based qHTS assay with human liver microsomes (AID 1963577).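 Also: p53 response element beta-lactamase reporter cells with liver microsomes plus NADPH.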 Put shortly:
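16 h, 37 C exposure of p53RE-bla cells to compounds with human liver microsomes and NADPH (0.5 mg/mL final each); detection via LiveBLAzer mixture, 2 h dark at room temperature.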

Test [7] can be described thus: p53 small molecule agonists, cell-based qHTS assay with rat liver microsomes (AID 1963578). Put shortly: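 With rat liver microsomes and NADPH present (0.5 mg/mL final each), p53RE-bla cells are treated with compound for 16 h at 37 C. LiveBLAzer detection mixture is then applied for 2 h at room temperature in the dark.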
Test [8] can be described thus: p53 small molecule agonists, cell-based qHTS assay: qHTS cell viability counter screen (AID 1963581). Also: nearly all actives have a fitted effect of over 45% in size. Put shortly: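 In the same plates used for the p53 bla reporter, HCT-116 cells given compounds for 16 h at 37 C received CellTiter-Glo; luminescence was recorded 30 min later at room temperature.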
For test [9], the target named is 5-hydroxytryptamine receptor 2A (Homo sapiens) (UniProt P28223). Briefly: 5-hydroxytryptamine receptor 2A (HTR2A) small molecule antagonists, cell-based qHTS assay (AID 1963586). Also: nearly all actives have a fitted effect of over 45% in size. An outline of the steps: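 Antagonist-mode intracellular calcium assay: DOI (4 nM) added after 5 min compound pre-incubation at room temperature to dye-loaded HTR2A-CHO cells. Fluorescence followed for 3 min, sampled every second.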
5-hydroxytryptamine receptor 2A (Homo sapiens), sequence (P28223 whole entry, looked up): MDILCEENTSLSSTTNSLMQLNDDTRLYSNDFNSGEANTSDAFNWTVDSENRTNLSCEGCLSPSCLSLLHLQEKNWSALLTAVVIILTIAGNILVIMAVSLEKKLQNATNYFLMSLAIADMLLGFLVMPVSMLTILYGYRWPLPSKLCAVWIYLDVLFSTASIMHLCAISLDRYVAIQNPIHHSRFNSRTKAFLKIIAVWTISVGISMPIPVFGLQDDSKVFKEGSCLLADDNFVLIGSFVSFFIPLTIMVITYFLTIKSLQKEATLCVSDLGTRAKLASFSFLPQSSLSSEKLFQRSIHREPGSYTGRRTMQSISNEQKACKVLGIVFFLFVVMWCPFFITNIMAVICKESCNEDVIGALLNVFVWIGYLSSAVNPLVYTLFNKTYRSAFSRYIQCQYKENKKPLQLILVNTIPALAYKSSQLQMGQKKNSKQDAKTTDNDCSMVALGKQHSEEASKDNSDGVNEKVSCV

Test [10] shares this target. Briefly: 5-hydroxytryptamine receptor 2A (HTR2A) small molecule agonists, cell-based qHTS assay (AID 1963587). Also: nearly all actives have a fitted effect of over 30% in size. Put shortly: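 HTR2A-CHO cells, plated 18 h at 37 C/5% CO2, dye-loaded 1 h at 37 C; compounds in DMSO added by pin tool (agonist mode). Intracellular calcium flux read as kinetic fluorescence on FDSS over 2 min at 1 s intervals.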
Test [11] concerns the target Muscarinic acetylcholine receptor M1 (Homo sapiens) (UniProt P11229). As to the kind of experiment: Cholinergic receptor muscarinic 1 (CHRM1) small molecule antagonists, cell-based qHTS assay (AID 1963588). Also: nearly all actives have a fitted effect of over 40% in size. Put shortly:
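CHRM1-CHO calcium-flux assay, antagonist mode. Cells were seeded 18 h, dye-loaded 1 h at 37 C and given compound for 5 min at RT, then acetylcholine was added at 50nM. FDSS fluorescence was read 3 min; 15 concentrations, three runs.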

The target is the same in test [12]. Briefly: Cholinergic receptor muscarinic 1 (CHRM1) small molecule agonists, cell-based qHTS assay (AID 1963589). Also: nearly all actives have a fitted effect of over 35% in size. An outline of the steps:
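Each compound was tested at 15 concentrations across three independent runs on dye-loaded CHO cells stably expressing human CHRM1, reading intracellular calcium fluorescence kinetically at 1 sec intervals.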

Test [13] is described as follows: cAMP Responsive Elements (CRE) small molecule agonists, cell-based qHTS assay (AID 1963590). An outline of the steps:
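Cell line: CRE-bla HEK 293T; medium DMEM/10% dialyzed FBS/0.1 mM NEAA/1 mM pyruvate/25 mM HEPES; 3 h compound exposure; beta-lactamase FRET readout after 2 h substrate loading at RT.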

The target in test [14] is Beta-2 adrenergic receptor (Homo sapiens) (UniProt P07550). Briefly: Adrenergic beta2 receptor (ADRB2) small molecule antagonists, cell-based qHTS assay (AID 1963592). Also: series mostly up to about 92 µM; nearly all actives have a fitted effect of over 50% in size. Put shortly:
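Cells (CHO, stable ADRB2 overexpression) incubated 18-20hr at 37C; compounds added from DMSO; agonist mix (1nM isoproterenol, 100uM IBMX, 25uM Ro-20-1724) added; 0.5hr RT; d2-cAMP and anti-cAMP-cryptate added; 1hr RT; 665/615 nm read.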

The target in test [15] is D(2) dopamine receptor (Homo sapiens) (UniProt P14416). As to the kind of experiment: Dopamine D2 receptor (DRD2) small molecule agonists, cell-based qHTS assay (AID 1963594). Also: nearly all actives have a fitted effect of over 35% in size. Put shortly:
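HEK293 cells stably expressing DRD2 were cultured 24 h at 37 C, then given Ro20-1724 (0.1 mM final) and compounds for 10 min at room temperature. NKH477 (200nM) was then added for 30 min. cAMP was read by HTRF.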

Test [16] shares this target. Briefly: Dopamine D2 receptor (DRD2) small molecule antagonists, cell-based qHTS assay (AID 1963595; active = well fitted inhibition curve with a large enough effect in the signal ratio in the repeat runs, with a control signal flat; the % refers to the signal ratio). An outline of the steps:
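Stable D2 receptor HEK293 line, 24 h after seeding. Compound preincubated 10 min, then quinpirole (12 nM) with forskolin analogue NKH477 (200 nM), 30 min, room temperature. Detection by time-resolved FRET of cAMP.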

Test [17] can be described thus: p53 small molecule agonists, cell-based qHTS assay with human liver microsomes: qHTS cell viability counter screen (AID 1963579). Also: nearly all actives have a fitted effect of over 45% in size. An outline of the steps:
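In this multiplexed counter screen, the reporter plates were subsequently treated with CellTiter-Glo so that cell viability, reflected by luminescence, could be recorded for p53RE-bla cells dosed 16 h with compounds under microsomal activation (HLM and NADPH).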

Test [18] can be described thus: p53 small molecule agonists, cell-based qHTS assay with rat liver microsomes: qHTS cell viability counter screen (AID 1963580). Also: nearly all actives have a fitted effect of over 45% in size. Put shortly: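 p53RE-bla HCT-116 cells (4,000/well) rested 5 h at 37 C, then given Tox21 compounds in DMSO with rat liver microsomes (0.5 mg/mL final) plus NADPH (0.5 mg/mL final) for 16 h at 37 C. Viability read by CellTiter-Glo luminescence after 30 min at room temperature.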

Test [19] in a line: p53 small molecule agonists, cell-based qHTS assay (AID 1963582; active = well fitted activation curve with a large enough effect in the signal ratio in the repeat runs, not every such curve was filed as active; the % refers to the signal ratio). An outline of the steps:
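Compounds are pin-transferred in DMSO onto p53RE-bla cells and incubated 16 h at 37 C. The B/G FRET beta-lactamase substrate is then applied for 2 h at RT and fluorescence recorded.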

Test [20] is described as follows: cAMP Responsive Elements (CRE) small molecule antagonists, cell-based qHTS assay (AID 1963591; active = well fitted inhibition curve with a large enough effect in the signal ratio in the repeat runs, not every such curve was filed as active; the % refers to the signal ratio). An outline of the steps:
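Inhibition of NKH477-driven (0.25 uM final) CRE-beta-lactamase signal in HEK293T cells, 3 h compound exposure at 37 °C, detected by FRET substrate fluorescence.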

Molecules are shown by their SMILES. Records with an inconclusive call do not appear. Calls of active or inactive are those of the source. Unless noted, calls follow the shape of the full dose curve.

Muscarinic acetylcholine receptor M1 (Homo sapiens), sequence (P11229 whole entry, looked up): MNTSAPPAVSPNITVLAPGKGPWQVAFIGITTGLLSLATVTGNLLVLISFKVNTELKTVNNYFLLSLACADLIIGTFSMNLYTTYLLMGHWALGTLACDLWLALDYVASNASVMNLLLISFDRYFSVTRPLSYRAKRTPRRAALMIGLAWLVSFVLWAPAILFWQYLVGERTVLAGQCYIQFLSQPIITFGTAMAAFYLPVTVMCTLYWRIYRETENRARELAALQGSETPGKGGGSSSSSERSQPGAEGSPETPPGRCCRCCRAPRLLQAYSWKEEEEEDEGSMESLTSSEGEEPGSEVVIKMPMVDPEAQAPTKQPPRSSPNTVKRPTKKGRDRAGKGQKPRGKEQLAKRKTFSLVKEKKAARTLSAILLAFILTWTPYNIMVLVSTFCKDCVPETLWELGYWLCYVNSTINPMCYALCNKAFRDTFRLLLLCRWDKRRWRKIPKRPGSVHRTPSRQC
D(2) dopamine receptor (Homo sapiens), sequence (P14416 whole entry, looked up): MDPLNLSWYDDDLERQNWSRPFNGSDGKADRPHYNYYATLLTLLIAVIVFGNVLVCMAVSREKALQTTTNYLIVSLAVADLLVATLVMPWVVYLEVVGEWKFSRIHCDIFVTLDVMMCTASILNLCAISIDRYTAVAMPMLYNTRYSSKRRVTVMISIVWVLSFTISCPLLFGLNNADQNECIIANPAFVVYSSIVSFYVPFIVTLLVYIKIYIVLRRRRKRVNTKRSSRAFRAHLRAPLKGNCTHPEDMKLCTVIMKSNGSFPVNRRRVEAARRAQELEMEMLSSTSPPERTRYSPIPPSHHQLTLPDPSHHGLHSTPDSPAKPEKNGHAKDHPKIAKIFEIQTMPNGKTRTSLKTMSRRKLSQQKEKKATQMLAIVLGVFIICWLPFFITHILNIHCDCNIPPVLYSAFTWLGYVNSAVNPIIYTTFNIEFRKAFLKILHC
Gonadotropin-releasing hormone receptor (Homo sapiens), sequence (P30968 whole entry, looked up): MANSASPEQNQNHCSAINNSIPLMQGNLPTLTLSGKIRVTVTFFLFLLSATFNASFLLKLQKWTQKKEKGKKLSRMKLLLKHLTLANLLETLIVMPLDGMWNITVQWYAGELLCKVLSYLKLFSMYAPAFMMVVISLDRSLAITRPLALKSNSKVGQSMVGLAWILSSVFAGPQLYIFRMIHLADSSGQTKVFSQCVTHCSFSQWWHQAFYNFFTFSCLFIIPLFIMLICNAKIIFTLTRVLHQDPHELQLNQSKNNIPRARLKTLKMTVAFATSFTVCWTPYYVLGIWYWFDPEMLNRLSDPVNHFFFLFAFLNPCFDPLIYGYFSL
KiSS-1 receptor (Homo sapiens), sequence (Q969F8 whole entry, looked up): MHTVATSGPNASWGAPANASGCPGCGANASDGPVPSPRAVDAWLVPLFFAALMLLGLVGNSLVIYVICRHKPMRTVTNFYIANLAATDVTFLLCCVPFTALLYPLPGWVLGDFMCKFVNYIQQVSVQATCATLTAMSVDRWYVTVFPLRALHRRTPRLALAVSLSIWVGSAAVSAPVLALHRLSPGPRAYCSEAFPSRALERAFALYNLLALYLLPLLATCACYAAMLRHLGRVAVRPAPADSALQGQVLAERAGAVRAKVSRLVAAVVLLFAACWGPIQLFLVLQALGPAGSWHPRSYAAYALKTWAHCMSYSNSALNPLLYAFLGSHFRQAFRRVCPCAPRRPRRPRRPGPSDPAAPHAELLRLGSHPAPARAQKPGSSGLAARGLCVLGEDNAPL
Beta-2 adrenergic receptor (Homo sapiens), sequence (P07550 whole entry, looked up): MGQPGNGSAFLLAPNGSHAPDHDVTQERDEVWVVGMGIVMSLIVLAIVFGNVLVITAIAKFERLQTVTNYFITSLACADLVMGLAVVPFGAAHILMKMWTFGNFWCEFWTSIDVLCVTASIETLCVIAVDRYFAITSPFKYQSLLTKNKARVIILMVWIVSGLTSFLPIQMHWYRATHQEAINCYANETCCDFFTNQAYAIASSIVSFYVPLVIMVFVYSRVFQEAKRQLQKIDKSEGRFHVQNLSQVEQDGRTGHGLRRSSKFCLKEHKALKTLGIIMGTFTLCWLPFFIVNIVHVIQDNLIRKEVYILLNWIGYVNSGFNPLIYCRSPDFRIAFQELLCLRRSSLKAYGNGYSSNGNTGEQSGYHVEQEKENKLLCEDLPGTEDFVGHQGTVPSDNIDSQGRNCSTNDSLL

In the case of `CC(C)C(=O)Nc1cccc(C(F)(F)F)c1`, the Potency entry in [1], in [2], in test [3], in test [6], in test [7] and in test [8] was “inactive” throughout. The Potency result in test [9], in test [10], in test [11], in test [12], in test [13] and in test [14] was “inactive” throughout. Moreover, the Potency result in test [15] and in test [16] was “inactive” each time. Moreover, the result in [4] and in test [5] was inactive.
For the compound `CCOC(=O)COc1cc(-n2ncc(C(F)(F)F)c(C)c2=O)c(F)cc1Cl`, the Potency result in [1], in test [2], in test [3], in test [6], in [17] and in test [18] was “inactive” in each case. Moreover, the Potency result in test [8], in test [19], in [9], in test [10], in [11] and in [12] was “inactive” in each case. The Potency result in test [14], in [15] and in test [16] was “inactive” throughout. The outcome in test [4] and in test [5] was inactive.
As for `CCCCC(CC)COC(=O)CC#N` (stereo not given), the Potency result in test [1], in [2], in test [3], in test [6], in [17] and in test [18] was “inactive” throughout. The Potency entry in [8], in [19], in test [9], in test [10], in test [11] and in test [12] was “inactive” each time. The Potency entry in test [13], in [14], in test [15] and in test [16] was “inactive” each time. In addition, the result in [4] and in test [5] was inactive.
Turning to `COCCC(=O)OC`, the Potency result in test [1], in test [3], in test [6], in test [7], in [8] and in test [19] was “inactive” throughout. Further, the Potency result in test [9], in [10], in [11], in [12], in test [13] and in test [20] was “inactive” in each case. In addition, the Potency entry in test [14], in test [15] and in test [16] was “inactive” throughout. The Potency in test [2] was 68.6 µM (active). Besides, the outcome in test [4] and in test [5] was inactive.
With `CCOC(=O)C1CC(=O)C(=C(O)C2CC2)C(=O)C1` (stereo not given), the Potency result in test [1], in [2], in [3], in test [6], in [17] and in test [18] was “inactive” in each case. In addition, the Potency result in test [8], in [19], in [9], in test [10], in test [11] and in test [12] was “inactive” throughout. In addition, the Potency result in test [20], in test [14], in test [15] and in [16] was “inactive” throughout. Besides, the outcome in test [4] and in test [5] was inactive.
As to `COC(=O)CCCC(=O)O`, the Potency entry in test [1], in test [2], in test [3], in test [6], in test [17] and in [18] was “inactive” throughout. In addition, the Potency result in [8], in [19], in test [9], in [10], in [11] and in test [12] was “inactive” in each case. For the same compound, the Potency entry in test [13], in test [20], in [15] and in test [16] was “inactive” in each case. The outcome in test [4] and in [5] was inactive.
